Assay results as given in PubChem BioAssay (NCI).
The panel holds about 83,000 compounds, 20% with a hit somewhere; the sample as a whole holds those more often.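 Growth was measured after 48 h exposure to one concentration of compound in 96-well plates. Values under 10 count as active.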 Activity calls are given as the source filed them.

Tests used:
Assay in all cases: NCI-60 one-dose screen, 48 h (100 = growth as untreated, 0 = no growth, -100 = all killed)
[1] = system: DU-145 prostate; conditions: 10 µM unless noted
[2] = system: K-562 leukemia; conditions: 10 µM unless noted
[3] = system: MALME-3M melanoma; conditions: 10 µM unless noted
[4] = system: MDA-MB-231 breast; conditions: 10 µM unless noted
[5] = system: RXF 393 renal; conditions: 10 µM unless noted
[6] = system: SF-268 CNS; conditions: 10 µM unless noted
[7] = system: SF-295 CNS; conditions: 10 µM unless noted
[8] = system: SF-539 CNS; conditions: 10 µM unless noted
[9] = system: UACC-257 melanoma; conditions: 10 µM unless noted
[10] = system: M14 melanoma; conditions: 10 µM unless noted
[11] = system: HCT-15 colon; conditions: 10 µM unless noted
[12] = system: HT29 colon; conditions: 10 µM unless noted
[13] = system: SNB-75 CNS; conditions: 10 µM unless noted
[14] = system: SNB-19 CNS; conditions: 10 µM unless noted
[15] = system: U251 CNS; conditions: 10 µM unless noted
[16] = system: PC-3 prostate; conditions: 10 µM unless noted
[17] = system: SK-MEL-5 melanoma; conditions: 10 µM unless noted
[18] = system: UACC-62 melanoma; conditions: 10 µM unless noted
[19] = system: LOX IMVI melanoma; conditions: 10 µM
[20] = system: SK-MEL-28 melanoma; conditions: 10 µM unless noted

Measured: growth

Cc1ccc(C2CC(c3ccc(S(=O)(=O)NCCNc4nc(Nc5ccc(F)cc5)nc(N(C)C)n4)cc3)=Nc3c(N)nc(N)nc3N2)cc1 (stereo not given)
inactive: [1] 76% | [3] 54.3% | [4] 32.5% | [5] 27.2% | [6] 57.7% | [7] 48% | [9] 75.4% | [10] 41.5% | [11] 29.1% | [13] 77.7% | [14] 60.4% | [15] 47.3% | [16] 33.5% | [17] 29.1% | [18] 63.7% | [20] 59.8%
active: [2] 8.57% | [8] -44% | [12] -14.3% | [19] 6.81%

C#CCOc1cc(N(CC)CC)ccc1C(C(=O)NC(C)(C)C)N(C(=O)C1CCc2cc(F)ccc2O1)c1ccccc1Br (stereo not given)
inactive: [1] 74% | [2] 31.3% | [3] 77.4% | [4] 63% | [5] 81.6% | [6] 62.1% | [7] 62.8% | [8] 72.5% | [9] 60% | [10] 55.5% | [11] 50.2% | [12] 51.1% | [13] 97.5% | [14] 56.5% | [15] 48.6% | [16] 27.3% | [17] 56.8% | [18] 40.8% | [19] 31.7% | [20] 64.8%

Cc1ccc(-c2nc(Nc3ccccc3S(N)(=O)=O)c3ccccc3n2)cc1
inactive: [1] 77.6% | [2] 46.1% | [3] 97.7% | [4] 21.6% | [5] 51.1% | [6] 70.1% | [7] 94.4% | [9] 106% | [10] 90.3% | [11] 40.1% | [12] 95% | [13] 91% | [14] 89% | [15] 57.5% | [16] 64.4% | [17] 87% | [18] 70.7% | [20] 107%
active: [8] -11.9% | [19] 9.36%

N/C(=N\c1nc2ccccc2s1)NC(=O)Nc1c(Cl)cccc1Cl
inactive: [1] 55.1% | [2] 19.6% | [3] 44% | [4] 28.9% | [5] 80.8% | [6] 42.2% | [7] 28.2% | [8] 30.8% | [9] 75.4% | [10] 21.8% | [11] 26.1% | [13] 27.7% | [14] 54.7% | [15] 27.9% | [16] 63.2% | [17] 22.4% | [18] 23.6% | [19] 24.7% | [20] 50.6%
active: [12] 8.87%

Cc1ccc(C(=O)C(c2c[nH]c3ccccc23)c2c[nH]c3ccccc23)cc1
active: [1] 4.62% | [2] 5.78% | [11] -15.3% | [12] -26.1% | [19] -78.5%
inactive: [3] 72.6% | [4] 24.2% | [5] 34% | [6] 51.5% | [7] 81.9% | [8] 70.4% | [9] 76.6% | [10] 33.9% | [13] 70.1% | [14] 87.4% | [15] 21.6% | [16] 17.1% | [17] 83% | [18] 51.2% | [20] 19.7%

CCOC(=O)/C=C/c1cccc2c1C(=O)NC(C)(c1cc3cc(Br)ccc3oc1=O)N2 (stereo not given)
inactive: [1] 49.6% | [2] 24.1% | [3] 71% | [4] 56% | [5] 35.6% | [6] 49.8% | [7] 36.7% | [8] 73.9% | [9] 64.6% | [10] 42.4% | [11] 26.4% | [12] 43.5% | [13] 38.3% | [14] 48.7% | [15] 47.1% | [16] 25.4% | [17] 48.2% | [18] 31.4% | [19] 44.3% | [20] 58.1%

Cn1cc(-c2cc3nc(-c4c[nH]c5ccc(Cl)cc45)cc(N)n3n2)c2ccccc21
active: [1] -85.9% | [2] 1.64% | [3] -74.4% | [4] -56.2% | [5] -80.1% | [6] -44.9% | [7] -82.9% | [8] -87.9% | [9] -84.8% | [10] -89.6% | [11] -86.2% | [12] -80.7% | [13] -67.5% | [14] -72.3% | [15] -83% | [16] -80.9% | [17] -84.8% | [18] -70.9% | [19] -80.7% | [20] -97.4%

CC1(C)CC[C@]2(C(=O)O)CC[C@]3(C)C(=CCC4[C@@]5(C)C[C@@H](O)[C@@H]6OC(c7ccccc7Br)OC[C@@]6(C)C5CC[C@]43C)C2C1 (stereo not given in full)
inactive: [1] 20% | [2] 11.6% | [3] 44% | [4] 32.4% | [5] 22.7% | [6] 24.2% | [7] 10.6% | [8] 26.8% | [9] 18.2% | [10] 31.8% | [12] 13.1% | [13] 48.1% | [14] 27.7% | [15] 13.2% | [16] 13.1% | [18] 28.5% | [19] 13.5% | [20] 39.5%
active: [11] 8.96% | [17] 7%

CNS(=O)(=O)c1ccc(Nc2ccc(C(F)(F)F)cc2)c(-c2cn(C)cn2)c1
inactive: [1] 62.3% | [2] 21.5% | [3] 68.1% | [4] 60.3% | [5] 52.1% | [6] 41.5% | [7] 43.7% | [8] 64.4% | [9] 64% | [10] 49.8% | [11] 34.5% | [12] 49.6% | [13] 90.9% | [14] 49.5% | [15] 51.1% | [16] 57.6% | [17] 60.1% | [18] 37.1% | [19] 43.1% | [20] 74.8%

C#CCOc1ccc(/C=N/Nc2nc(-c3ccc(F)cc3)cs2)cc1OC
inactive: [1] 89% | [2] 25% | [3] 86.3% | [4] 73.5% | [5] 24% | [6] 84.8% | [7] 79.2% | [8] 70.6% | [9] 63.7% | [10] 61.3% | [11] 41.2% | [12] 78.8% | [13] 81.8% | [14] 77.5% | [15] 89.4% | [16] 24.2% | [18] 46.7% | [19] 62.4% | [20] 76.5%
active: [17] 3.86%

COc1cccc(-c2nc(Nc3ccc(S(N)(=O)=O)cc3)c3ccccc3n2)c1
inactive: [1] 29.4% | [2] 10.3% | [3] 37.9% | [4] 13.3% | [5] 12.5% | [6] 33.7% | [8] 11.9% | [9] 68.4% | [10] 38.7% | [12] 13.8% | [13] 61.1% | [14] 50.4% | [15] 40.3% | [16] 29.3% | [17] 25.6% | [18] 37.5% | [19] 24.8% | [20] 47.3%
active: [7] 2.4% | [11] 5.48%

O=C(CCN1C(=O)/C(=C/c2ccc(F)cc2)SC1=S)N1CCOCC1
inactive: [1] 35.8% | [2] 43% | [3] 46.1% | [4] 60.9% | [5] 47.7% | [6] 86.7% | [7] 104% | [8] 68.6% | [9] 52% | [10] 57.1% | [11] 55.3% | [12] 78.7% | [13] 98.3% | [14] 87.6% | [15] 89.1% | [16] 106% | [17] 83.2% | [18] 47.6% | [19] 40.2% | [20] 72.9%

CCOC(=O)C1=C(N)N(c2ccccc2)C2=C(C(=O)CC(C)(C)C2)C1c1ccc(N2CCOCC2)cc1 (stereo not given)
inactive: [1] 111% | [2] 96.9% | [3] 112% | [4] 104% | [5] 91.2% | [6] 97.4% | [7] 98.9% | [8] 93% | [9] 109% | [10] 101% | [11] 97.8% | [12] 112% | [13] 91.4% | [14] 92.9% | [15] 98.7% | [16] 94.6% | [17] 98.7% | [18] 83% | [19] 93.2% | [20] 107%

O=C(Cn1nc(-c2ccccc2)ccc1=O)N/N=C/c1ccc(N2CCOCC2)cc1
inactive: [1] 101% | [2] 88.9% | [3] 90.1% | [4] 104% | [5] 111% | [6] 98.2% | [7] 88.8% | [8] 90.5% | [9] 99.2% | [10] 102% | [11] 97.2% | [12] 113% | [13] 96.4% | [14] 89.9% | [15] 93.2% | [16] 102% | [17] 92.4% | [18] 83.7% | [19] 102% | [20] 104%

N/C(=N\c1nc2ccccc2s1)NC(=O)Nc1ccccc1Br
active: [1] -40.7% | [3] -12.5% | [4] -50.3% | [5] 0.178% | [6] 1.62% | [7] -31.4% | [8] -75.6% | [10] 2.92% | [11] -4.76% | [12] -61.1% | [13] -33.3% | [14] 2.22% | [15] -53.3% | [17] -55.3% | [18] -7.53% | [19] -75.7%
inactive: [2] 11.5% | [9] 54.8% | [16] 34.6% | [20] 28.5%
